Data: the supplement of paper PMC12350171
Structures can show the parent of a compound that is named as a salt.

Legend:
Conditions in all cases: 20 µM
[1] = test system: Salmonella enterica typhimurium; test: growth AUC normalised to DMSO control (fraction of control); higher = less growth inhibition, active = hit call of the paper
Outline: (§1)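 Hemin and NAD were added to the medium for Haemophilus parainfluenzae. All pathogens, after two anaerobic passages, were inoculated at a starting OD578 of 0.01 into pre-reduced mGAM plates with 20 μM compound and 1% DMSO under breathable seals, and OD578 was read hourly for 24 h in three biological replicates. AUC of each growth curve was obtained with the trapezoidal rule up to the exponential-to-stationary transition and normalised to DMSO controls from the same plate.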

Shigella flexneri = test: as above
Outline: as §1

Vibrio cholerae = test: as above
Outline: as §1

[2] = test system: Yersinia pseudotuberculosis; test: as above
Outline: as §1

P. vulgatus RND KO = test: growth AUC normalised to DMSO control (median) (fraction of control); higher = less growth inhibition, active = hit call of the paper
Outline: (§2)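 In 96-well plates of mGAM seeded at OD578 0.01, strains that had been passaged twice overnight without oxygen were exposed to approved-drug library compounds at 20 μM with 1% DMSO. Hourly OD578 readings were taken for 24 h in an anaerobic incubator. The trapezoidal-rule area under the curve, with curves truncated at entry into stationary phase, was expressed relative to same-plate vehicle wells as the median of three biological replicates.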

P. vulgatus WT = test: as above
Outline: as §2

[3] = test system: S. enterica typhimurium WT; test: as above
Outline: as §2

[4] = test system: S. enterica typhimurium tolC KO; test: as above
Outline: as §2

Measured: growth AUC normalised to DMSO control
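Wherever growth AUC normalised to DMSO control (median) is given: active when median AUC fell below 0.1.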

OCC(O)CN1CCN(c2ccccc2)CC1 (stereo not given) [Dropropizine]
inactive: [1] 1.02 | Shigella flexneri 1.06 | Vibrio cholerae 1.04 | [2] 1.01 | P. vulgatus RND KO 1.05 | P. vulgatus WT 1.06 | [3] 0.991 | [4] 0.981

CC(C)NCC(O)COc1ccc(COCCOC(C)C)cc1 (stereo not given) [Bisoprolol hemifumarate]
inactive: [1] 1.03 | Shigella flexneri 1.03 | Vibrio cholerae 1.05 | [2] 1.02 | P. vulgatus RND KO 1.02 | P. vulgatus WT 1.08 | [3] 1.01 | [4] 1.01

CC[C@H](C)C(=O)O[C@H]1CCC=C2C=C[C@H](C)[C@H](CC[C@@H]3C[C@@H](O)CC(=O)O3)[C@H]21 [Mevastatin]
inactive: [1] 1 | Shigella flexneri 1.01 | Vibrio cholerae 1.02 | [2] 0.974 | P. vulgatus RND KO 0.952 | P. vulgatus WT 0.989 | [3] 1.01 | [4] 0.922

COc1ccccc1N1CCN(CCCCNC(=O)c2ccc3ccccc3c2)CC1
active: Vibrio cholerae 0.0446
inactive: [1] 1.01 | Shigella flexneri 1.03 | [2] 0.978 | P. vulgatus RND KO 1.02 | P. vulgatus WT 1.08 | [3] 0.985 | [4] 0.753

CNC(=C[N+](=O)[O-])NCCSCc1ccc(CN(C)C)o1 [Ranitidine hydrochloride]
inactive: [1] 1 | Shigella flexneri 1 | Vibrio cholerae 1.01 | [2] 1.01 | P. vulgatus RND KO 1.01 | P. vulgatus WT 0.985 | [3] 1.02 | [4] 1.01

Cc1cc(CC(=O)O)n(C)c1C(=O)c1ccc(Cl)cc1 [Zomepirac sodium salt]
inactive: [1] 0.997 | Shigella flexneri 1 | Vibrio cholerae 0.995 | [2] 1 | P. vulgatus RND KO 0.992 | P. vulgatus WT 1.01 | [3] 0.991 | [4] 1.02

O=C(CCNNC(=O)c1ccncc1)NCc1ccccc1 [Nialamide]
inactive: [1] 0.997 | Shigella flexneri 1.02 | Vibrio cholerae 1.05 | [2] 1.01 | P. vulgatus RND KO 0.995 | P. vulgatus WT 1.04 | [3] 0.999 | [4] 1.01

NS(=O)(=O)c1cc2c(cc1Cl)N=C(CSCc1ccccc1)NS2(=O)=O [Benzthiazide]
inactive: [1] 0.998 | Shigella flexneri 0.958 | Vibrio cholerae 0.947 | [2] 1.01 | P. vulgatus RND KO 0.99 | P. vulgatus WT 0.992 | [3] 1.01 | [4] 0.996

Cc1ccccc1OCC(O)CO (stereo not given) [Mephenesin]
inactive: [1] 0.999 | Shigella flexneri 1 | Vibrio cholerae 0.999 | [2] 0.994 | P. vulgatus RND KO 1.01 | P. vulgatus WT 1.01 | [3] 1 | [4] 1

CN1CCCN(C(c2ccccc2)c2ccc(Cl)cc2)CC1 (stereo not given) [Homochlorcyclizine dihydrochloride]
inactive: [1] 0.971 | Shigella flexneri 0.938 | Vibrio cholerae 0.861 | [2] 0.965 | P. vulgatus RND KO 0.972 | P. vulgatus WT 0.984 | [3] 1 | [4] 0.956

Nc1nc2c(ncn2COC(CO)CO)c(=O)[nH]1 [Ganciclovir]
inactive: [1] 0.988 | Shigella flexneri 0.996 | Vibrio cholerae 1 | [2] 0.99 | P. vulgatus RND KO 0.978 | P. vulgatus WT 0.971 | [3] 0.992 | [4] 0.993

CCCCOc1ccc(C(=O)CCN2CCCCC2)cc1 [Dyclonine hydrochloride]
inactive: [1] 0.985 | Shigella flexneri 0.963 | Vibrio cholerae 0.913 | [2] 0.979 | P. vulgatus RND KO 1 | P. vulgatus WT 1.01 | [3] 0.996 | [4] 0.986

NC(=O)NC1NC(=O)NC1=O (stereo not given) [Allantoin]
inactive: [1] 1 | Shigella flexneri 0.996 | Vibrio cholerae 1.05 | [2] 0.989 | P. vulgatus RND KO 0.999 | P. vulgatus WT 1.01 | [3] 0.994 | [4] 0.998

C=CCc1ccccc1OCC(O)CNC(C)C (stereo not given) [Alprenolol hydrochloride]
inactive: [1] 1.01 | Shigella flexneri 1.06 | Vibrio cholerae 1.04 | [2] 1.01 | P. vulgatus RND KO 1.07 | P. vulgatus WT 1.08 | [3] 0.995 | [4] 0.997

CN[C@@H]1[C@H](O[C@H]2[C@H](O[C@H]3[C@H](O)[C@@H](O)[C@H](NC(=N)N)[C@@H](O)[C@@H]3NC(=N)N)O[C@@H](C)[C@]2(O)CO)O[C@@H](CO)[C@H](O)[C@H]1O [Dihydrostreptomycin sulfate]
inactive: [1] 0.994 | Shigella flexneri 1.01 | Vibrio cholerae 1.02 | [2] 0.973 | P. vulgatus RND KO 0.999 | P. vulgatus WT 1.02 | [3] 0.992 | [4] 0.989

CCCCCCCN(CC)CCCC(O)c1ccc(NS(C)(=O)=O)cc1 (stereo not given) [Ibutilide fumarate]
inactive: [1] 0.991 | Shigella flexneri 0.961 | Vibrio cholerae 0.964 | [2] 0.989 | P. vulgatus RND KO 1.01 | P. vulgatus WT 0.991 | [3] 0.996 | [4] 1.01

CN1CCOC(c2ccccc2)c2ccccc2C1 (stereo not given) [Nefopam hydrochloride]
inactive: [1] 0.987 | Shigella flexneri 0.993 | Vibrio cholerae 0.983 | [2] 1 | P. vulgatus RND KO 0.992 | P. vulgatus WT 0.982 | [3] 1 | [4] 0.988

CC(=O)O[C@H]1C[C@@H]2CC[C@@H]3[C@H](CC[C@@]4(C)[C@H]3C[C@H]([N+]3(C)CCCCC3)[C@@H]4OC(C)=O)[C@@]2(C)C[C@@H]1N1CCCCC1 [Vecuronium bromide]
inactive: [1] 1.01 | Shigella flexneri 0.979 | Vibrio cholerae 1.01 | [2] 1.02 | P. vulgatus RND KO 0.955 | P. vulgatus WT 0.998 | [3] 1 | [4] 1

COC(=O)CCc1ccc(OCC(O)CNC(C)C)cc1 (stereo not given) [Esmolol hydrochloride]
inactive: [1] 1.01 | Shigella flexneri 1.06 | Vibrio cholerae 1.06 | [2] 1 | P. vulgatus RND KO 1.05 | P. vulgatus WT 1.09 | [3] 1 | [4] 1.01

CC(C(=O)O)c1ccc2c(c1)Cc1cccnc1O2 (stereo not given) [Pranoprofen]
inactive: [1] 0.999 | Shigella flexneri 0.976 | Vibrio cholerae 0.993 | [2] 1.01 | P. vulgatus RND KO 1.04 | P. vulgatus WT 1.04 | [3] 1.01 | [4] 1

CC(C)NCC(O)COc1ccc(CCOCC2CC2)cc1 (stereo not given) [Betaxolol hydrochloride]
inactive: [1] 0.998 | Shigella flexneri 0.988 | Vibrio cholerae 1 | [2] 1 | P. vulgatus RND KO 1.01 | P. vulgatus WT 1.01 | [3] 1.01 | [4] 1

CC1=Nc2ccc(Cl)cc2S(=O)(=O)N1 [Diazoxide]
inactive: [1] 1.01 | Shigella flexneri 1.03 | Vibrio cholerae 1.02 | [2] 0.999 | P. vulgatus RND KO 1.04 | P. vulgatus WT 1.01 | [3] 1.01 | [4] 0.989

CC(=O)c1ccc2c(c1)N(CCCN1CCC(CCO)CC1)c1ccccc1S2 [Piperacetazine]
inactive: [1] 0.971 | Shigella flexneri 1.05 | Vibrio cholerae 1.03 | [2] 1.01 | P. vulgatus RND KO 1.01 | P. vulgatus WT 1.02 | [3] 1 | [4] 0.948

CCC1(c2ccccc2)NC(=O)N(C)C1=O (stereo not given) [Mephenytoin]
inactive: [1] 1.01 | Shigella flexneri 0.997 | Vibrio cholerae 1.02 | [2] 1.01 | P. vulgatus RND KO 1 | P. vulgatus WT 1.03 | [3] 1 | [4] 1

NS(=O)(=O)c1cc2c(cc1Cl)NC(C(Cl)Cl)NS2(=O)=O (stereo not given) [Trichlormethiazide]
inactive: [1] 0.974 | Shigella flexneri 1.04 | Vibrio cholerae 0.957 | [2] 0.986 | P. vulgatus RND KO 0.974 | P. vulgatus WT 0.982 | [3] 1.01 | [4] 0.999

Cn1cnc2c1c(=O)[nH]c(=O)n2C [Theobromine]
inactive: [1] 1.03 | Shigella flexneri 1.08 | Vibrio cholerae 1.04 | [2] 1.03 | P. vulgatus RND KO 1.02 | P. vulgatus WT 1.03 | [3] 1.01 | [4] 1.01

CCOC(=O)[C@H](CCc1ccccc1)N[C@@H](C)C(=O)N1[C@H](C(=O)O)C[C@@H]2CCC[C@@H]21 [Ramipril]
inactive: [1] 1.02 | Shigella flexneri 1.06 | Vibrio cholerae 1.07 | [2] 1.01 | P. vulgatus RND KO 0.985 | P. vulgatus WT 0.99 | [3] 1.01 | [4] 1

C[C@]12C=CC(=O)C=C1CC[C@@H]1[C@@H]2C(=O)C[C@@]2(C)[C@H]1CC[C@]2(O)C(=O)CO [Prednisone]
inactive: [1] 1.01 | Shigella flexneri 0.994 | Vibrio cholerae 1 | [2] 1.01 | P. vulgatus RND KO 1.02 | P. vulgatus WT 1.02 | [3] 0.994 | [4] 0.999

Cc1ccccc1N1C(=O)c2cc(S(N)(=O)=O)c(Cl)cc2NC1C (stereo not given) [Metolazone]
inactive: [1] 0.994 | Shigella flexneri 0.984 | Vibrio cholerae 0.996 | [2] 0.991 | P. vulgatus RND KO 0.99 | P. vulgatus WT 1 | [3] 1.02 | [4] 0.997

Cn1nnc2c(C(N)=O)ncn2c1=O [Temozolomide]
inactive: [1] 0.981 | Shigella flexneri 0.963 | Vibrio cholerae 0.992 | [2] 0.996 | P. vulgatus RND KO 0.989 | P. vulgatus WT 0.988 | [3] 0.967 | [4] 1.01
